The campaign covered roughly 320,000 compounds. About 2,100 (0.66%) were called active. This excerpt belongs to a sample that is enriched for actives. A number with no mark means an inactive call.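 How the source made its calls: active means inhibition above the mean inhibition of all tested compounds plus 3 SD, set per campaign (cut at about 40% in these data); inactive means the rest.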
These molecules were tested against Induced myeloid leukemia cell differentiation protein Mcl-1 (Homo sapiens) (UniProt Q07820) (assay: MCL1-BIM peptide interaction disruptors – biochemical, fluorescence polarization, primary screen (AID 2057;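 further: 0% = DMSO wells and 100% = unlabeled Bim-BH3 peptide control; higher means more loss of mP so more displacement of Bim peptide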)). Conditions: GST-MCL1 / FITC-Bim-BH3 fluorescence polarization; at 10.9 µM; stronger effect = higher value.
Sequence of Induced myeloid leukemia cell differentiation protein Mcl-1 (Homo sapiens) (Q07820 whole entry, looked up): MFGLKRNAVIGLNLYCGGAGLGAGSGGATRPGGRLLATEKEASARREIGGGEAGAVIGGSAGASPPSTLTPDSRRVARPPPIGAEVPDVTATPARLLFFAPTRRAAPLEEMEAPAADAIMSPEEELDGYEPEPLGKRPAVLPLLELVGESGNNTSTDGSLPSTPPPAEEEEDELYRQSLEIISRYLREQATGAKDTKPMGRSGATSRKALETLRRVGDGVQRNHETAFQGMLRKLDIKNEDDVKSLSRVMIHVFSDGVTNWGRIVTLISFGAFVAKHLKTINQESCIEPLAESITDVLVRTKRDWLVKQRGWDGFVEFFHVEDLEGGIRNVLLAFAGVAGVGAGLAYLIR
COc1cccc(N2C(=O)NC(=O)/C(=C\c3cn(C)c4ccccc34)C2=O)c1 was tested, and the inhibition was 55% (active).
For Cc1ccc(C)c(NC2=NCCCS2)c1, the inhibition was 0.88%.
Cc1c(C(=O)O)cccc1-n1c(C)cc(/C=C2\C(=O)NC(=O)N(c3ccc4c(c3)OCO4)C2=O)c1C showed an inhibition of 2.52%.
With Cc1cc(/C=C2/C(=O)NC(=O)N(Cc3ccco3)C2=O)c(C)n1-c1ccc(C(=O)O)cc1 the inhibition was -11.8%.
Molecule Cc1cccc(OP(=O)(Oc2cccc(C)c2)OC(c2ccccc2)C(F)(F)F)c1 (stereo not given) has an inhibition of 2.04%.
For C=CCN1C(=O)C2(C(C(=O)OCC)=C(N)Oc3c2c(=O)oc2ccccc32)c2ccccc21 (stereo not given), the inhibition was 1.78%.
Work on CN(c1ccccc1)c1ccc([N+](=O)[O-])c2nonc12 yielded an inhibition of -24.9%.
In the case of CCOP(=S)(OCC)SCOC(=O)NCC(=O)OC, the inhibition is reported as 6.09%.
In the case of COc1ccc(N2C(=O)/C(=C/c3ccco3)C(=O)NC2=S)cc1, the inhibition is reported as 53.9% (active).
O=C(CCC(=O)N1C[C@H]2C[C@@H](C1)c1cccc(=O)n1C2)NCc1ccccc1C(F)(F)F was tested, and the inhibition was 2.96%.
For O=C1NC(=O)N(c2ccccc2)C(=O)/C1=C/c1ccc([N+](=O)[O-])s1, the inhibition was 44.1% (active).
Work on COc1cccc(OC)c1C(=O)NC(=S)N1C[C@H]2C[C@H](C1)c1cccc(=O)n1C2 yielded an inhibition of 9.55%.
Cc1ccccc1N1C(=O)NC(=O)/C(=C\c2cc(C)n(C)c2C)C1=O gave an inhibition of 1.23%.
COc1ccc(CN2C(=O)NC(=O)/C(=C\c3ccc(OC)c(OC)c3OC)C2=O)cc1 was tested, and the inhibition was -3.16%.
Molecule CCN(CC)C(=O)Oc1ccc(NC(=O)N2CCOCC2)cc1 has an inhibition of 3.93%.

From PubChem BioAssay AID2057 (The Scripps Research Institute Molecular Screening Center, 2009)
